High-throughput results deposited in PubChem BioAssay by several laboratories.
DAGLB inh – blocks human DAGLB lipase activity | HEK293T DAGLB membrane lysate, EnzChek fluorogenic substrate | AID 504411 | inhibition, % at 5.17 µM | hit rate 0.059% among 340,000; in the data active means inhibition above about 34%;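 further: 0% = enzyme with vehicle and 100% = wells lacking enzyme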
sPLA2-III inh – Blocks human group III sPLA2 activity | Q9NZ20 | QFRET BODIPY PC-A2 liposome hydrolysis, fluorescence | inhibition, % at 12.2 µM | hit rate 0.56% among 370,000;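 active means inhibition above mean plus 3 SD of compounds lying within the high and low control bounds, cut at about 19% in these data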;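 further: 0% = median of test compound wells and 100% = no enzyme DMSO wells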
ARNT TACC3 PPI – disruptors of human ARNT/TACC3 interaction | AlphaScreen His-ARNT PAS-B/GST-TACC3 binding, luminescence; TACC3 fragment carries E629A point mutation | Q9Y6A5 | inhibition, % at 9.99 µM | hit rate 0.66% among 390,000 | AID 623870;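 active means mean inhibition of replicates at least 50% and at least half of replicates each reaching 50%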;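 further: 0% = complete ARNT plus TACC3 wells and 100% = ARNT alone without TACC3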
NadD inh – blocks S. aureus nicotinate mononucleotide adenylyltransferase | purified NadD enzyme, colorimetric absorbance read-out | hit rate 0.78% among 360,000 | inhibition, % at 20 µM; in the data active means inhibition above about 26%
Neddylation inh – blocks human cullin neddylation. inhibition, % at 25 µM. P61081+Q13564. AID 651699. TR-FRET cullin neddylation, biochemical. hit rate 0.58% among 360,000; in the data active means inhibition above about 36%
Target sequence (P61081 whole entry, looked up): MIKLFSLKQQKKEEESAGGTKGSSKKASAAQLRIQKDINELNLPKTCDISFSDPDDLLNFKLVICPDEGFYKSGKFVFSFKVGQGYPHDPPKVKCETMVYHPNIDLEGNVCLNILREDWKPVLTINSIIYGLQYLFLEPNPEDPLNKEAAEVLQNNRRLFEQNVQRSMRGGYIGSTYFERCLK
Target sequence (Q13564 whole entry, looked up): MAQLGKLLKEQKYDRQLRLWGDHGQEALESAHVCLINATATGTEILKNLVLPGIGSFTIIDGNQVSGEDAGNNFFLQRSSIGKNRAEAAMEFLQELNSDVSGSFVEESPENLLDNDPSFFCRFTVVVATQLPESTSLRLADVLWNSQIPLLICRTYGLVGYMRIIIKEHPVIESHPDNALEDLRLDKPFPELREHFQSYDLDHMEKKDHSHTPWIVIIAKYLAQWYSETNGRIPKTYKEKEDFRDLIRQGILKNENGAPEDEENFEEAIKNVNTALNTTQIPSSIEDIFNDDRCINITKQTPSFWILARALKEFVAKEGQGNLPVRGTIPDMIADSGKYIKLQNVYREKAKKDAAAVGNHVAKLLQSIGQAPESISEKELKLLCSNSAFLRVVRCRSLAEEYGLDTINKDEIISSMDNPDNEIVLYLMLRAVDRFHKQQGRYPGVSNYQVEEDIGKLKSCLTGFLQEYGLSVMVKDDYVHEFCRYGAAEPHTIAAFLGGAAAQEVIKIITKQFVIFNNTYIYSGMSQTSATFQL
Starred values were filed as active, the others as inactive; . = not tested or not shown. An excerpt weighted towards active compounds, which were near 2% of everything screened.

SMILES | DAGLB inh | sPLA2-III inh | ARNT TACC3 PPI | NadD inh | Neddylation inh
O=Cc1ccc(-c2ccccc2C(=O)O)o1 | -2 | 7 | . | 0 | -8
Nc1c(C(=O)NC2CC2)sc2nc3c(c(-c4ccco4)c12)CC/C3=C/c1ccco1 | 9 | . | 8 | 93* | -13
COc1ccc(CN(C)C[C@@H]2OCCCC[C@@H](C)Oc3ccc(NC(=O)c4ccccc4)cc3C(=O)N([C@H](C)CO)C[C@H]2C)cc1 | . | . | 3 | . | .
O=C(CNc1cccc(S(=O)(=O)N2CCCCCC2)c1)Nc1cccc([N+](=O)[O-])c1 | -5 | -41 | 50* | -3 | -44
C=CC(=O)Nc1cccc(Oc2ccnc3[nH]ccc23)c1 | 6 | . | -4 | 59* | 38*
S=c1[nH]nc(-c2n[nH]c3c2CCC3)n1/N=C/C=C/c1ccco1 | . | 2 | . | 5 | 55*
Cc1cc(/C=N/Nc2ccc([N+](=O)[O-])cn2)c(C)n1-c1ccccc1 | 5 | 2 | -10 | 31* | -24
Oc1ccc(/C=N/Nc2ccnc3cc(Cl)ccc23)c(O)c1O | 13 | -7 | . | 59* | -39
CC(C)OC(=O)/C(=C\c1ccc2c(c1)c1ccccc1n2C)NC(=O)c1ccccc1 | -3 | -12 | 1 | 25 | 38*
C[C@H](CO)N1C[C@H](C)[C@@H](CN(C)Cc2ccc(C(F)(F)F)cc2)Oc2ccc(NC(=O)CCN3CCOCC3)cc2CC1=O | . | . | 12 | . | .
C[C@H](O)C#Cc1cnc2c(c1)C(=O)N([C@H](C)CO)C[C@@H](C)[C@H](CN(C)C(=O)CC1CC1)O2 | . | . | -6 | . | .
O=C1c2cccc3c([N+](=O)[O-])ccc(c23)C(=O)N1c1nccs1 | -21 | -3 | -5 | 20 | 55*
O=C(O)CCCCCN1C(=O)/C(=C/c2cn(-c3ccccc3)nc2-c2cccs2)SC1=S | 7 | -3 | 10 | 31* | 2
COc1ccccc1Nc1ncc(C(=O)N2CCN(Cc3ccc(OC)c(OC)c3OC)CC2)c2ccccc12 | 0 | -12 | -16 | -1 | 44*
O=C(c1cc(-c2ccco2)nc2ccccc12)N1CCCC(C(F)(F)F)C1 (configuration not stated) | 4 | 1 | . | 8 | 60*
COc1ccc(/C=N/NC(=O)c2nc(-c3ccccc3)n(-c3ccccc3)n2)cc1 | 3 | -6 | -4 | 7 | 3
Cc1cc(N)ccc1N1CCCC1 | 7 | . | -3 | 70* | -10
Cc1ccc(S(=O)(=O)c2cc3c(=O)n4cccc(C)c4nc3n(C3CCCCC3)c2=N)cc1 | -1 | . | 3 | 13 | 4
CC1=NN(c2ccccc2)C(=O)/C1=C/N(C)C | -1 | 5 | 16 | -6 | -1
C[C@@H]1CN([C@H](C)CO)C(=O)c2cccc(NC(=O)C3CCOCC3)c2O[C@@H]1CN(C)Cc1ccc(Oc2ccccc2)cc1 | . | . | -4 | . | .
O=C(N/N=C/c1ccc(O)cc1O)/C(=C/c1ccccc1)CCO | 5 | -24 | 70* | -2 | 3
Cc1nc2c(=O)[nH]c(=S)[nH]c2[nH]c1=O | 1 | 7 | 35* | 5 | 24
CCC(=O)N(C)C[C@@H]1Oc2cc(C#CC3CC3)ccc2S(=O)(=O)N([C@@H](C)CO)C[C@@H]1C | . | . | -7 | . | .
CCCNC(=O)N[C@H]1CC[C@@H](CCNS(=O)(=O)c2cccc(F)c2)O[C@@H]1CO | . | . | -5 | . | .
O=C(Cn1cc2c(n1)CCCC2)N1CCOCC1 | 2 | 0 | . | 2 | 0
SMILES | DAGLB inh | sPLA2-III inh | ARNT TACC3 PPI | NadD inh | Neddylation inh
CNC(=O)C[C@@H]1CC[C@H]2[C@H](COc3ccc(NC(=O)c4ccc(F)cc4)cc3C(=O)N2C)O1 | . | . | -4 | . | .
Cc1ccc(S(=O)(=O)N2CC[C@H]3[C@H](CO)Nc4ccc(C#Cc5ccc(F)cc5)cc4[C@H]32)cc1 | . | . | -4 | . | .
COc1ccc2c(c1)-c1c(ssc1=S)C(C)(C)N2 | 36* | 12 | 13 | 0 | -13
Cc1ccc(S(=O)(=O)Nc2ccc3c(c2)C(=O)N(C)[C@H]2CC[C@H](CC(=O)O)O[C@@H]2CO3)cc1 | . | . | 5 | . | .
Cc1ccc(N=Nc2cc(C)ccc2O)c(C)c1 | 0 | 9 | 0 | -4 | -5
COc1ccc(NC(=O)Nc2ccc3c(c2)C(=O)N([C@@H](C)CO)C[C@H](C)[C@H](CN(C)Cc2ccc(C(=O)O)cc2)OCCCC[C@@H](C)O3)cc1 | . | . | -13 | . | .
COc1ccc(CN(C)C[C@H]2Oc3ccc(NC(=O)Cc4ccccc4)cc3C(=O)N([C@H](C)CO)C[C@H]2C)cc1 | . | . | 5 | . | .
O=C(NCc1ccccn1)c1cc(-c2ccccc2)on1 | -2 | 4 | -8 | -3 | 2
CCOC(=O)c1cc(N2CCCCC2)nc2ccccc12 | -8 | -3 | -126 | 2 | .
CSc1nnc(-c2nnc(SC)n2-c2ccccc2)n1-c1ccccc1 | -2 | 2 | 5 | -4 | 1
COC(=O)CSc1nc(N)c2c3c(sc2n1)C(c1ccccc1)SC(c1ccccc1)C3 (configuration not stated) | 2 | . | -32 | 50* | 7
O=C(O)c1ccccc1OCCOc1ccccc1C(=O)O | -1 | 2 | 50* | 6 | -4
CC1(C)CC[C@]2(C(=O)n3ccnc3)CC[C@]3(C)[C@H](C(=O)C=C4[C@@]5(C)C=C(C#N)C(=O)C(C)(C)[C@@H]5CC[C@]43C)[C@@H]2C1 | 18 | -28 | -1 | 43* | -10
COc1ccc2oc(C(=O)NNC(=O)c3ccc(F)cc3)c(C)c2c1 | -3 | -3 | -3 | -3 | 42*
CO[C@H]1CN(C)C(=O)c2cc(NC(=O)NC(C)C)ccc2OC[C@H](C)N(Cc2cncnc2)C[C@@H]1C | . | . | -8 | . | .
C[C@H]1CN([C@@H](C)CO)C(=O)c2cccc(NC(=O)c3cnccn3)c2O[C@@H]1CN(C)C(=O)NC1CCCCC1 | . | . | -1 | . | .
Cc1cccc(NC(=O)CSc2cccc3cccnc23)c1C | -4 | -8 | 84* | 7 | .
Cn1c(=O)n(CCc2ccccc2)c(=O)c2c1nc1n2CCCN1Cc1ccccc1 | -2 | 1 | 11 | -2 | -5
COc1cc(C(=O)N/N=C/c2ccccn2)cc(OC)c1OC | 0 | 1 | 48* | 1 | -3
COc1ccc(NC(=O)Nc2ccc3c(c2)[C@@H]2C[C@@H](CC(=O)NCCc4ccccc4)O[C@@H](CO)[C@@H]2O3)cc1 | . | . | -7 | . | .
CCCN1c2cccc3cccc(c23)S1(=O)=O | -3 | 3 | -3 | -4 | 48*
COc1ccc(-c2cc(C(=O)N3CC(C)CC(C)C3)c3ccccc3n2)cc1OC (configuration not stated) | -1 | -5 | -4 | 9 | 57*
N#CC1=C(N)n2c(s/c(=C\c3ccco3)c2=O)=C(C#N)C1c1ccco1 (configuration not stated) | 8 | -6 | 20 | 50* | -82
Cc1ccccc1NC(=O)CSc1ccc(-c2ccco2)nn1 | 2 | 1 | . | 0 | 4
Cc1cc(N)n(-c2ccccc2)n1 | 1 | 5 | 3 | -5 | 0
